The values below come from the supplement of paper PMC8047044.

The subject of the first assay is Neuro-2a. Put plainly: neurite formation score, plate-normalized to DMSO control mean 5.04 (score (0-8 scale)); higher = more or longer neurites. The conditions noted are these: 1 µM. How it is done: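 Neuro-2a mouse neuroblastoma cells in PLL-coated 96-well plates were pre-treated for 1 h in DMEM(+) with each kinase inhibitor at 1 µM, then switched to serum-free DMEM(-) with inhibitor to induce neurite outgrowth and fixed about 2-3 h later. Three blinded observers scored neurite formation from 0 (no neurites) to 8 (long neurites on almost all cells).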
In the case of `Nc1nccc(-c2c(-c3ccc(F)cc3)ncn2C2CCCCC2)n1`, the neurite formation score is 5.02.

Consider `NC(=O)c1ccc2nc(-c3ccc(Oc4ccc(Cl)cc4)cc3)[nH]c2c1`, for which the neurite formation score was 4.63.

Compound `Cc1cc2c(F)c(Oc3ncnn4cc(OC[C@@H](C)OC(=O)[C@H](C)N)c(C)c34)ccc2[nH]1` yielded a neurite formation score of 3.57.

For `CN(C)S(=O)(=O)c1ccc2c(c1)/C(=C/c1cc3c([nH]1)CCCC3)C(=O)N2`, the neurite formation score was determined as 4.54.

As for `Cc1cc(CS(=O)(=O)c2ccccc2)cc(OCc2ccc(CN3CCC[C@@H]3CO)cc2)c1`, the neurite formation score was 4.69.

Compound `N#Cc1c(NC(=O)c2cccc3ccccc23)sc2c1CCCC2` showed a neurite formation score of 0.543.

In the case of `O=C1NC(=O)C(c2ccccc2[N+](=O)[O-])=C1Nc1ccc(O)c(Cl)c1`, the neurite formation score is 3.9.

In turn, `Cn1c(=O)c(F)c(Nc2ccc(I)cc2F)c2c(=O)n(C[C@@H](O)CO)cnc21` displayed a neurite formation score of 4.88.

The compound `O=C(NCc1cccc(O)c1)Nc1nc(-c2ccncc2)cs1` registered a neurite formation score of 5.02.

Consider `O=C(O)c1ccc(-c2c[nH]c3ncc(-c4ccccc4)cc23)cc1C1CCCC1`, for which the neurite formation score came to 5.29.

Compound `Nc1nc(Nc2ccc3c(c2)CCC(N2CCCC2)CC3)nn1-c1cc2c(nn1)-c1ccccc1CCC2` (centres undefined) displayed a neurite formation score of 4.24.

Regarding `CNc1nc(Nc2cnn(C3CCN(C4COC4)CC3F)c2Cl)ncc1C(F)(F)F` (centres undefined), the neurite formation score amounted to 4.88.

On to `CN1CCN(c2ccc3nc(-c4c(N)c5c(F)cccc5[nH]c4=O)[nH]c3c2)CC1` [Dovitinib Dilactic acid], for which the neurite formation score stood at 4.96.

In turn, `CSc1cccc(Nc2ncc3cc(-c4c(Cl)cccc4Cl)c(=O)n(C)c3n2)c1` displayed a neurite formation score of 0.626.

`CNC(=O)Nc1ccc(-c2nc(N3CC4CCC(C3)O4)c3cnn(C4CCC5(CC4)OCCO5)c3n2)cc1` had a neurite formation score of 3.54.

The compound `CC(C)N(CCC(=O)c1ccc2ccccc2c1)Cc1ccccc1` showed a neurite formation score of 5.02.

Compound `Cc1ncc(-c2ccnc(Nc3ccc(S(C)(=O)=O)cc3)n2)n1C(C)C` showed a neurite formation score of 4.24.

`O=C(Nc1ccccc1C(=O)NC1CCCCNC1=O)c1cc2ccccc2s1` (centres undefined) showed a neurite formation score of 3.54.

Turning to `FC(F)c1nc2ccccc2n1-c1nc(N2CCOCC2)nc(N2CCOCC2)n1`, the neurite formation score stood at 4.24.

As to `O=C1NCCc2[nH]c(-c3ccncc3)cc21`, the neurite formation score was found to be 5.69.

The compound `Cn1cnc(=N)c2[nH]cnc21` [3-Methyladenine] displayed a neurite formation score of 4.24.

`CCN1CCN(Cc2ccc(NC(=O)Nc3ccc(Oc4cc(NC)ncn4)cc3)cc2C(F)(F)F)CC1` returned a neurite formation score of 4.57.

Consider `Cc1cc(CN2CCN(c3c(Br)cnc4nc(-c5ccc(N6CCN(C)CC6)cc5)[nH]c34)CC2)no1`, for which the neurite formation score is 4.47.

Take `CCS(=O)(=O)N1CC(CC#N)(n2cc(-c3ncnc4[nH]ccc34)cn2)C1`: the neurite formation score was found to be 4.02.

`O=C(c1ccc(F)c(F)c1Nc1ccc(I)cc1F)N1CC(O)([C@@H]2CCCCN2)C1` [Cobimetinib] yielded a neurite formation score of 3.24.

`CCCCCCCCCCCCCCCCCC(=O)OC[C@H](CO)OC(=O)CCCCCCCCCCCCCCCCC` [1,2-Distearoyl-sn-glycerol] showed a neurite formation score of 4.54.

Compound `CNC(=O)c1cccc(-c2ccc3c(N4CCOC[C@@H]4C)nc(N4CCOC[C@@H]4C)nc3n2)c1` showed a neurite formation score of 4.29.

Compound `O=C(NCCCNc1nc(Nc2cccc(CN3CCOCC3)c2)ncc1C1CC1)C1CCC1` came in with a neurite formation score of 5.02.

The compound `C1=N/C2=N/c3ccc(OCCN4CCCC4)c(c3)COC/C=C/COCc3cccc(c3)C(=C1)N2` [Pacritinib] had a neurite formation score of 2.29.

As to `COc1cc2ncnc(Nc3cccc(Br)c3)c2cc1OC`, the neurite formation score was determined as 4.14.

`O=C1Nc2ccc(I)cc2/C1=C/c1cc(Br)c(O)c(Br)c1` showed a neurite formation score of 3.29.

`Clc1ccc(Nc2nnc(Cc3ccncc3)c3ccccc23)cc1` [Vatalanib (PTK787) 2HCl] displayed a neurite formation score of 3.91.

The compound `COc1cc(N2CCC(N3CCN(C)CC3)CC2)ccc1Nc1ncnc(Nc2ccccc2S(=O)(=O)C(C)C)n1` had a neurite formation score of 5.24.

As to `CO[C@@H](C(=O)N1Cc2[nH]nc(NC(=O)c3ccc(N4CCN(C)CC4)cc3)c2C1)c1ccccc1`, the neurite formation score turned out to be 3.69.

On to `Cn1c(=O)n(-c2ccc(C(C)(C)C#N)cc2)c2c3cc(-c4cnc5ccccc5c4)ccc3ncc21`, for which the neurite formation score is 2.9.

On to `N#Cc1cccc(-c2c[nH]c3ncnc(N4CCOCC4)c23)c1`, for which the neurite formation score was found to be 5.21.

As for `CC1=C(C(=O)Nc2cc3cn[nH]c3cc2F)C(c2ccc(C(F)(F)F)cc2)CC(=O)N1` (centres undefined), the neurite formation score was determined as 0.236.

A further assay deals with Neuro-2a. The description is as above. Particulars: 0.1 µM. How it is done: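 Neuro-2a mouse neuroblastoma cells in PLL-coated 96-well plates were pre-treated for 1 h in DMEM(+) with each kinase inhibitor at 0.1 µM, then switched to serum-free DMEM(-) with inhibitor to induce neurite outgrowth and fixed about 2-3 h later. Three blinded observers scored neurite formation from 0 (no neurites) to 8 (long neurites on almost all cells).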
With `Nc1nccc(-c2c(-c3ccc(F)cc3)ncn2C2CCCCC2)n1`, the neurite formation score was 5.58.

As for `Cc1cc(CS(=O)(=O)c2ccccc2)cc(OCc2ccc(CN3CCC[C@@H]3CO)cc2)c1`, the neurite formation score worked out at 5.58.

Turning to `N#Cc1c(NC(=O)c2cccc3ccccc23)sc2c1CCCC2`, the neurite formation score amounted to 0.751.

For `Cn1c(=O)c(F)c(Nc2ccc(I)cc2F)c2c(=O)n(C[C@@H](O)CO)cnc21`, the neurite formation score turned out to be 4.42.

As to `Nc1nc(Nc2ccc3c(c2)CCC(N2CCCC2)CC3)nn1-c1cc2c(nn1)-c1ccccc1CCC2` (centres undefined), the neurite formation score amounted to 4.54.

The compound `CN1CCN(c2ccc3nc(-c4c(N)c5c(F)cccc5[nH]c4=O)[nH]c3c2)CC1` [Dovitinib Dilactic acid] gave a neurite formation score of 4.92.

As to `CNC(=O)Nc1ccc(-c2nc(N3CC4CCC(C3)O4)c3cnn(C4CCC5(CC4)OCCO5)c3n2)cc1`, the neurite formation score was determined as 4.75.

`Cc1ncc(-c2ccnc(Nc3ccc(S(C)(=O)=O)cc3)n2)n1C(C)C` showed a neurite formation score of 3.54.

`FC(F)c1nc2ccccc2n1-c1nc(N2CCOCC2)nc(N2CCOCC2)n1` showed a neurite formation score of 4.21.

The compound `Cn1cnc(=N)c2[nH]cnc21` [3-Methyladenine] yielded a neurite formation score of 4.88.

As for `Cc1cc(CN2CCN(c3c(Br)cnc4nc(-c5ccc(N6CCN(C)CC6)cc5)[nH]c34)CC2)no1`, the neurite formation score worked out at 4.76.

As for `CCCCCCCCCCCCCCCCCC(=O)OC[C@H](CO)OC(=O)CCCCCCCCCCCCCCCCC` [1,2-Distearoyl-sn-glycerol], the neurite formation score was 5.42.

For the compound `C1=N/C2=N/c3ccc(OCCN4CCCC4)c(c3)COC/C=C/COCc3cccc(c3)C(=C1)N2` [Pacritinib], the neurite formation score was 4.92.

`O=C1Nc2ccc(I)cc2/C1=C/c1cc(Br)c(O)c(Br)c1` yielded a neurite formation score of 4.25.

Take `Clc1ccc(Nc2nnc(Cc3ccncc3)c3ccccc23)cc1` [Vatalanib (PTK787) 2HCl]: the neurite formation score came out at 3.71.

The compound `COc1cc(N2CCC(N3CCN(C)CC3)CC2)ccc1Nc1ncnc(Nc2ccccc2S(=O)(=O)C(C)C)n1` returned a neurite formation score of 4.38.

With `CC1=C(C(=O)Nc2cc3cn[nH]c3cc2F)C(c2ccc(C(F)(F)F)cc2)CC(=O)N1` (centres undefined), the neurite formation score worked out at 4.21.
